In the library only some 7.9% were active in any assay of this set; here they are far more common.
HCV inhibitor – blocks hepatitis C virus; Potency, µM (highest dose often 41.8 µM), usual class: inhibitors; 3.4% of 340,000 active; Huh7.5.1 HCVcc-Cre infection, luciferase reporter, 44 h; active = well fitted inhibition curve with a large enough effect; inconclusive = small, poorly fitted or top-dose-only effect, or another doubt; inactive = no such curve, though single readings can be large or run the other way
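Seed cells (1,000/well) for 4 h; treat with compound and infect with HCVcc-Cre, moi about 0.5. Incubate 44 h, then detect luciferase activity.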
FMDV inh – blocks foot and mouth disease virus | FMDV antiviral cell-based qHTS | Potency, µM (highest dose often 57.9 µM), actives largely listed as inhibitors | 1.2% of 410,000 active; calls by dose curve; tested in HEK293T cells; also: read-out not given here; nearly all actives have a fitted effect of over 45% in size
LASV entry inh – Lassa virus entry inhibition; Potency, µM (titrated, usually from 37.9 µM), most hits filed as inhibitors; Lassa virus pseudotype entry inhibition, cell reporter; 1.2% of 300,000 active; AID 540256; calls by dose curve; tested in HEK293 cells; also: nearly all actives have a fitted effect of over 50% in size
HCMV antiviral – blocks human cytomegalovirus replication; HFF cells, HCMV-luciferase reporter, 72 h; active compounds read low; activity change, negative = inhibition, % at 57.5 µM; 4.5% of 410,000 active; AID 1259415; in the data active = activity change below about -60%; inconclusive = no clear call, values can overlap the other calls; inactive = above about -39%
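Inhibition of viral replication was scored as loss of reporter luminescence in HFFs infected with HCMV-luciferase (MOI 1 PFU/cell) for 72 h; compounds tested at 2 doses, normalized to buffer and Salinomycin controls.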
MARV entry inh – blocks Marburg virus binding to or entry into cells | Marburg virus pseudotyped entry inhibition, cell reporter | Potency, µM (doses to about 37.8 µM), usual class: inhibitors | 1.8% of 300,000 active | AID 540276; calls by dose curve; tested in HEK293 cells
A number is an active result; . = inactive; ? = inconclusive; / = no result given; ! = repeats disagree.

SMILES	HCV inhibitor	FMDV inh	LASV entry inh	HCMV antiviral	MARV entry inh
Cc1cccc2c1-c1sc(C(=O)NCCCN3CCCC(C)C3)cc1CO2 (stereo not given)	11µM	.	/	.	/
CN(C)c1ccc(/C=N/NC(=O)c2ccccc2Cl)cc1	?	.	?	.	?
O=S(=O)(c1ccccc1)c1nnn2c1nc(NC1CCCCCC1)c1sccc12	/	.	.	.	/
COCCNc1nc(-c2ccc(OC)cc2)c(-c2ccc(OC)cc2)s1	?	.	.	-69	?
CCOC(=O)C1=C(CC)Nc2ccccc2N=C1NC(=O)c1cc(C)on1	.	.	/	.	/
CCOc1cc(/C=C/C(=O)c2ccc(OC)c(CN3CCOCC3)c2)cc(Br)c1O	?	.	?	-98	?
C[C@@H]1CN(Cc2ccc3c(c2)CN(C(=O)CCc2nc4ccc(F)cc4[nH]2)CCO3)C[C@H](C)O1	/	.	/	/	/
Cc1ccc(C)c(NC(=S)N/N=C2\CCc3ccccc32)c1	10µM	.	/	.	/
Cc1c(C(=O)N2CCC(C)CC2)c(S(=O)(=O)NCc2ccc(Cl)cc2)c(C)n1C	/	.	.	.	/
CCCN1C(=O)C(C#N)C(C)=CC1C (stereo not given)	/	/	/	/	.
COc1ccc(NC(=O)c2cnc(Nc3ccc(C)c(Cl)c3)c3ccccc23)c(OC)c1	/	.	.	.	?
Nc1ccc2c(c1)C(=O)c1ccccc1-2	?	.	.	.	?
COc1ccc(C(=O)/C=C/Nc2ccc(S(=O)(=O)Nc3cccc(C(C)=O)c3)cc2)cc1	11µM	.	?	-72	?
COc1ccc2nc(Sc3c([N+](=O)[O-])nc(C)n3Cc3ccccc3)[nH]c2c1	?	16µM	16µM	.	?
O=C(CCCN1CCOCC1)c1ccc2c(c1)OCCO2	.	/	.	.	.
O=C1c2cccc3cccc(c23)C(=O)C1(O)O	.	22µM	.	-69	?
O=C(O)c1ccc2c3n(nc2c1)-c1ccc(Cl)cc1CO3	.	7.9µM	/	.	/
CCOc1ccc(NC(=O)N2CCN(c3ccc(Cl)c(Cl)c3)CC2)cc1	/	.	.	.	.
CC1CCN(CC(=O)c2ccc3c(c2)OCCO3)CC1	.	.	.	-61	.
COc1cc(/C=N/NC(=O)c2ccc(O)cc2)ccc1Oc1ccc([N+](=O)[O-])cn1	?	.	.	-62	?
Clc1ccccc1-c1nc(NCCN2CCOCC2)c2ccccc2n1	/	.	/	/	/

Compound activity deposited in PubChem by National Center for Advancing Translational Sciences (NCATS).
